Reference: the supplement of paper PMC6555819

Legend:
Assay in all cases: PBM binding z-score (relative to random genomic background probes); higher = stronger binding; sequences stand for … in GC…GCGATTGACAGCGTAGAATGAAGG
[1] = test system: RARb homodimer (NR concentration 270 nM)
Method in brief: (§1)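 On custom Agilent 4×180K arrays, double-stranded probes with 34-nt variable regions carried direct-repeat seeds, single-nucleotide variants, half-site ablations or random human genomic background. Ligand-free nuclear receptor dimers were applied for 1 h, and binding was read with antibodies against each partner (one per run). Binding z-scores come from regression-normalized fluorescence, with the random background probes as reference.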

[2] = test system: RARg:RXRa (NR concentration 270 nM, RXRa partner concentration 90 nM)
Method in brief: as §1

[3] = test system: RARg homodimer (NR concentration 270 nM)
Method in brief: as §1

[4] = test system: RXRa DBDmut IVT, anti-RXR (DBD mutation: RXRa K156A/R161A, NR concentration 90 nM)
Method in brief: as §1

[5] = test system: RXRa homodimer (NR concentration 180 nM)
Method in brief: as §1

[6] = test system: THRa:RXRa (NR concentration 90 nM, RXRa partner concentration 90 nM)
Method in brief: as §1

[7] = test system: THRa homodimer (NR concentration 90 nM)
Method in brief: as §1

[8] = test system: VDR homodimer (NR concentration 270 nM)
Method in brief: as §1

| Sequence | PBM binding z-score [1] | PBM binding z-score [2] | PBM binding z-score [3] | PBM binding z-score [4] | PBM binding z-score [5] | PBM binding z-score [6] | PBM binding z-score [7] | PBM binding z-score [8] |
| --- | --- | --- | --- | --- | --- | --- | --- | --- |
| TCTATTAGTTGAAGGGTAACCGACGAGTCCGTTT | 0.751 | 0.464 | 0.398 | 1.95 | 0.736 | 0.32 | 0.529 | 1.44 |
| CCTGCTAGGTCATGGTCAGCTGATCTACAGTATG | 3.13 | 3.97 | 4.53 | 1.96 | 3.2 | 3.17 | 1.23 | 0.608 |
| GGAACGAGGGCATTCGAGTTGATTGCATGGCGAT | 0.671 | 1.07 | 1.15 | 3.28 | 0.842 | 3.52 | -0.335 | 3.28 |
| CGTCCAAAGTCAGAGAGGTCAGTGAATGCCGAGT | 4.21 | 2.98 | 3.26 | 1.16 | 2.65 | 2.72 | 0.954 | 2.12 |
| ATATGTAGGTTACATCCGGATCATTCAGGCTATG | 0.614 | 1.02 | 1.25 | 0.718 | 1.24 | 1.3 | 0.394 | 0.331 |
| CCTAGCAGGCCAGGGCCACTCAAGCATTTCGCTT | -0.124 | -0.441 | -0.124 | -0.762 | -0.718 | -0.482 | -0.794 | -0.946 |
| CAAACTAGGTCTCAGAGGTCAAAGTCCGTGCGTA | 4.68 | 5.13 | 4.6 | 1.65 | 6.01 | 3.63 | 1.7 | 4.57 |
| CTCGAAAGGTCGTGCTCAGCTGAGTATACCAAAC | 2.34 | 4.28 | 3.82 | 2.32 | 4.89 | 2.19 | -0.199 | 0.89 |
| CCTAGCAGGCCGATCTGGGTCACTCAAGGCTTGA | 1.59 | 0.546 | 0.594 | -0.129 | 0.768 | 2.97 | 0.256 | -0.162 |
| TGAAAGAGGTTATAAGATCAGGGAACGTTGCAAA | 0.261 | 2.01 | 1.15 | 0.022 | 2.37 | 0.935 | -0.921 | -0.105 |
| CCGAATGGGGCAGAAAGGTTACCATACCATCCGG | 2.38 | 1.8 | 1.36 | -0.766 | 1.91 | 1.07 | -0.641 | -0.0198 |
| TCTATAAGTTGATTAGGGCAACCGAAACAGCGGA | 0.772 | 0.61 | 0.741 | 1.23 | 0.5 | 1.11 | 0.212 | 0.543 |
| ATCTCTAGGCAAAGATAGTTCAGTGAATGCAAAT | 0.533 | 0.288 | 0.586 | -0.0612 | -0.0781 | 0.0396 | -0.577 | 0.0259 |
| TCATATAGGTAAAAAGTGAAAGTCGGTGTGGTAA | 0.0434 | 0.226 | -0.0939 | 2.01 | 0.563 | -0.0757 | -0.132 | 0.435 |
| CCAGCCAGGTGAGAAGGTAACTCAGCCTCGATTA | 0.235 | 0.0253 | 0.00676 | -0.801 | 0.0434 | 0.621 | 0.306 | -0.441 |
| ACTCGGAGGACAAAGGTCGGAGCTACGCCAGTGA | 2.12 | 3.28 | 1.75 | 0.784 | 2.2 | 1.98 | 0.0146 | 0.22 |
| GCATATAGGTAATAAAAGGTGAAAGTCCGATTGT | 1.63 | 0.972 | 0.621 | 0.496 | 1.53 | 2.61 | -0.141 | 0.166 |
| GCTAGTTGGTCAGTAGAAGGTCACACACCGGTCG | 4.34 | 4.23 | 3.7 | 0.334 | 3.35 | 2.75 | 1.59 | 1.32 |
| CCCACTGGGGCAGAAAGGTTACCATACCATCCGG | 2.2 | 1.52 | 1.63 | -1.65 | 1.6 | 1.01 | -0.221 | -0.41 |
| TAGCCTAGGTGATGCGGGCCAGTATAGTGTCGGC | -0.307 | -0.331 | -0.372 | -1.62 | -0.304 | -0.285 | -0.885 | -1.22 |
| CAAACTAGGTCAAGGTTAAAGTCGGTTTGTGCCA | 3.76 | 4.29 | 5.18 | 1.95 | 3.67 | 3.56 | 1.82 | 1.79 |
| GCTATTAGTTGAAAGGTCAACCGAATGATTCTCG | 5.01 | 6.07 | 5.57 | 1.88 | 7.11 | 3.83 | 1.41 | 2.06 |
| ACAGACACGTGATGAAGGTAACTCAGGCTATCAT | -0.0735 | 0.142 | 0.316 | 0.207 | 0.38 | 0.724 | 0.228 | -0.42 |
| TCATGTAGGTAAACAGGTGAAAGTCCGTAAGTTA | 0.722 | 0.133 | 0.0838 | 0.975 | 0.516 | 0.578 | 0.226 | -0.0362 |
| TCTTTTAGTTGAAGGGCAACCGACGAGTCCGTTT | 1.24 | 0.599 | 0.744 | 1.5 | 0.842 | 0.355 | -0.174 | 1.29 |
| CGAACGAGGGCATGAGTTGATTGCAAATGCCGAT | 0.769 | 1.29 | 1.48 | 2.73 | 0.985 | 1.22 | -0.209 | 1.94 |
| ATCACTAGGTAACAAGTTCAGTGAAAGAGAGGAC | 1.82 | 1.45 | 1.49 | 1.12 | 0.815 | 1.54 | 0.852 | 2.7 |
| TCTTGTAGATCAATAGAGGTTAGGAAAGTGCGCT | 0.826 | 0.947 | 0.486 | 0.658 | 1.29 | 2 | -0.0407 | 0.48 |
